Screening data from PubChem.
NPR1 antag – Natriuretic polypeptide receptor (hNpr1) antagonism - Primary qHTS; HEK293 hNpr1 GloSensor cGMP, ANP-stimulated luminescence; Potency, µM (titrated, usually from 46.3 µM), inactives show top-dose activity change, negative = inhibition, usual class: inhibitors; 76,000 compounds, 1.6% hits; AID 1347048, 2019; calls by dose curve; also: % is scaled to controls: 0 for no effect and ±100 for the full control effect; nearly all actives have a fitted effect of over 60% in size
Target sequence (P16066 whole entry, looked up): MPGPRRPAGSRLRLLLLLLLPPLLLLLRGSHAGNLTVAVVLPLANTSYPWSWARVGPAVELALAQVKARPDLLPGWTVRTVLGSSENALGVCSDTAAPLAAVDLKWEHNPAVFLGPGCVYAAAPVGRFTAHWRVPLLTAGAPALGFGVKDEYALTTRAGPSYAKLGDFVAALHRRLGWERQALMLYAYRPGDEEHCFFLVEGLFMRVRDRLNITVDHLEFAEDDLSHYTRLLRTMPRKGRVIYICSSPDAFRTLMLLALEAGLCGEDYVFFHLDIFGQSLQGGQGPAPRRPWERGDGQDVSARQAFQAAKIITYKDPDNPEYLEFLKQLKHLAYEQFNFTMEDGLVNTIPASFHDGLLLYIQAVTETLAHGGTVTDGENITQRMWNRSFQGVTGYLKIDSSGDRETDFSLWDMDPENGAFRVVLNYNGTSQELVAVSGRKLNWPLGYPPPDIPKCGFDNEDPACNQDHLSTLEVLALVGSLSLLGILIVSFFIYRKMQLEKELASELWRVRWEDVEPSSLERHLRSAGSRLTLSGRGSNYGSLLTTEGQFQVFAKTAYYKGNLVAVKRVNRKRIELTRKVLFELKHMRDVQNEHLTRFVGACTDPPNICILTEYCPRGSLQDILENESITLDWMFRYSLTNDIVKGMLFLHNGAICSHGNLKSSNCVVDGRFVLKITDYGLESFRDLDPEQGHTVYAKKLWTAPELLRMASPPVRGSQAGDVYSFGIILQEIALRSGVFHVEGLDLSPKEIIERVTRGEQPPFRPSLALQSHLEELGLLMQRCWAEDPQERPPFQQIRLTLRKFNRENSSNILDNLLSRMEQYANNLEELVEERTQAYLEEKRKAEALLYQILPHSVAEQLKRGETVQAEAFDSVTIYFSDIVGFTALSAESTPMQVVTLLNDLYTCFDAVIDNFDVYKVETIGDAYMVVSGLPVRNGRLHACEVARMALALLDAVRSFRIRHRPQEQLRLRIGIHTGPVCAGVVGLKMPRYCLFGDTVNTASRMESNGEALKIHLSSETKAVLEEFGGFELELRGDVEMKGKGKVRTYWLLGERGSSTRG
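HEK293 cells stably expressing human Npr1 and cGMP GloSensor pGS-40F, loaded 2 h with 2% GloSensor reagent, given compound 30 min at room temperature. Luminescence read before and 20 min after 0.1 nM hNppA.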
NIH3T3 tox – Cytotoxic Profiling in NIH 3T3 Cell Line of Diverse Libraries Using Quantitative High-Throughput Screening | Potency, µM (series often up to 96.7 µM), for inactives: top-dose activity change, negative = cytotoxicity, hits mostly inhibitors | NIH 3T3 viability, CellTiter-Glo ATP luminescence, 48-72 h | 94,000 compounds, 4.3% hits; also: % is scaled to controls: 0 for no effect and ±100 for the full control effect; nearly all actives have a fitted effect of over 55% in size
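NIH 3T3 cells at 400 cells/well received 23 nL of compound by pintool and were incubated 48 or 72 h at 37 °C. Viability was read as ATP-coupled CellTiter-Glo luminescence.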
FLuc inh-1 – Firefly luciferase inhibition profiling of diverse chemical library using quantitative high-throughput screening; purified P. pyralis luciferase, luminescence, biochemical; Potency, µM (highest dose often 115 µM), usual class: inhibitors; 76,000 compounds, 2.5% hits; AID 1347043, 2019; also: % is scaled to controls: 0 for no effect and ±100 for the full control effect; nearly all actives have a fitted effect of over 65% in size
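Luminescence read by CCD imager after adding enzyme (10nM final) to wells holding compound, titrated in qHTS. Substrates 10uM each D-luciferin and ATP; buffer 50mM Tris acetate pH 7.5, 10mM Mg acetate, Tween-20, BSA.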
HEK293 tox – Cytotoxic Profiling in HEK 293 Cell Line of Diverse Libraries Using Quantitative High-Throughput Screening | HEK 293 viability, ATP luminescence (CellTiter-Glo), 48-72 h | Potency, µM (titrated, usually from 115 µM), for the others: top-dose activity change, negative = cytotoxicity, most hits filed as inhibitors | 94,000 compounds, 6.6% hits | AID 1345083, 2018; also: % is scaled to controls: 0 for no effect and ±100 for the full control effect; nearly all actives have a fitted effect of over 60% in size
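Pintool-delivered compounds were incubated with HEK 293 cells (250 cells/well) at 37 degree Celsius for 48 or 72 hr. ATP-dependent luminescence (CellTiter-Glo) then reported remaining viable cells.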
FLuc SDR no ATP – Firefly luciferase (FLuc-C-HiBiT) SDR gain of signal screen - without ATP. Potency, µM (series often up to 32.7 µM), inactives show top-dose activation (signal gain), usual class: activators. 1,300 compounds, 7.8% hits. Purified FLuc-C-HiBiT, Nano-Glo HiBiT luminescence, no ATP. shares compounds with FLuc inh-1. AID 1963318, 2024; also: nearly all actives have a fitted effect of over 55% in size
FLuc SDR ATP – Firefly luciferase (FLuc-C-HiBiT) SDR gain of signal screen - plus ATP. shares compounds with FLuc inh-1. purified FLuc-C-HiBiT + ATP, HiBiT complementation luminescence. Potency, µM (titrated, usually from 32.7 µM), for the others: at the top dose activation (gain of signal), most hits filed as activators. 1,300 compounds, 8.7% hits;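 also: signal reports ligand binding via conformational change of the enzyme rather than luciferase catalysis; % of control where 0% means no effect; nearly all actives have a fitted effect of over 55% in size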
FLuc inh-2 – Firefly luciferase (FLuc-C-HiBiT) enzymatic inhibition screen - Functional assay; shares compounds with FLuc inh-1; purified FLuc-C-HiBiT enzyme, luciferin luminescence; Potency, µM (doses to about 32.7 µM), for inactives: at the highest dose activity change, negative = inhibition, usual class: inhibitors; 1,300 compounds, 42% hits; also: % is scaled to controls: 0 for no effect and ±100 for the full control effect; nearly all actives have a fitted effect of over 70% in size
Starred values were filed as active, the others as inactive; i = inactive; ? = inconclusive; / = no result shown; [ ] = another dose, or the depositor's remark. Hits are enriched below; roughly 11% of the tested compounds scored in any of these assays. Unless noted, calls follow the shape of the dose curve; as a rule, active = well fitted curve in the direction sought with a large enough effect; inconclusive = small, poorly fitted or top-dose-only effect, or another doubt; inactive = no such curve, though single readings can be large; an effect the other way counts as inactive or inconclusive. Potency is read from the fitted curve at half-maximal effect.

SMILES	NPR1 antag	NIH3T3 tox	FLuc inh-1	HEK293 tox	FLuc SDR no ATP	FLuc SDR ATP	FLuc inh-2
COc1ccc(NC(=O)N2CCc3c(C(=O)NCCCN4CCCC4=O)cccc32)cc1	11µM*	-29%	0.5µM*	?	?	0.35µM*	0.25µM*
COc1ccc(NC(=O)c2cccc3c2CCN3C(=O)Nc2ccc(F)cc2)c(C)c1	11µM*	-13%	2.2µM*	-27%	13%	0.7µM*	0.56µM*
O=C(c1ccoc1)N1CCC(O)(c2ccccc2)[C@H](N2CCCC2)C1 (stereo not given in full)	-2%	?	i	-17%	/	/	/
Cc1cc2nc(-c3cccc(NC(=O)COc4ccc(C(C)C)cc4)c3)oc2cc1C	/	/	/	/	28%	?	?
O=C(C1CCCN1C(=O)Nc1ccccc1)N1CCC(N2CCCC2=O)CC1 (stereo not given)	/	i	/	4%	/	/	/
COc1cccc(Nc2cc3c(cn2)CN(Cc2ccncc2)CCN3)c1	-25%[70.6 µM]	?	?	?	/	/	/
Fc1cccc(Nc2nc(-c3ccccc3)no2)c1	?	?	3.2µM*	?	22%	19%	7µM*
O=C(c1ccccn1)N1CCCC2(CNc3ncccc3[S+](=O)([O-])N2)C1 (stereo not given)	/	-3%	/	-19%	/	/	/
Cc1ccc(-c2cccc(COc3cnc4c(ccn4CC(=O)O)c3)c2)cc1C	/	/	/	/	10%[49.3 µM]	7%[49.3 µM]	?
O=C(N[C@H]1CCN2C(=O)c3cc(-c4ccc(F)cc4F)ccc3NC(=O)[C@@H]2C1)c1cccs1	2%	?	i	?	/	/	/
O=C(CSc1nnc2[nH]c(=O)cc(-c3ccccc3)n12)Nc1ccc(OC(F)(F)F)cc1	/	/	/	/	20%	15%	7µM*
CN1CCC(Cc2ccc(C(=O)O)cc2)CC1	-2%	5%	i	i	/	/	/
CCN1c2cc(C(=O)Nc3ccc4c(c3)OCCO4)ccc2C(=O)N2CCCC21 (stereo not given)	-8%	?	5µM*	?	27%	16%	?
CNC(=O)c1cc2cc(-c3c(C)noc3C)nc(-c3cccc(CO)c3)c2o1	0%[70.6 µM]	?	i	?	/	/	/
CC(=O)NCCC(=O)N1Cc2ccccc2CC2(CCCN2CCc2ccc(C)cc2)C1 (stereo not given)	/	-1%	/	-23%	/	/	/
COc1cc(OC)cc(C(=O)Nc2ccccc2-c2nc3ccccc3s2)c1	/	/	/	/	12%	10%	-4%
Cc1ccc(-c2cc3c(=O)n(CCNC(=O)c4ccccc4F)ccn3n2)c(C)c1	-13%	-18%	6.3µM*	?	?	?	7µM*
COc1ccc(-c2nc3ccccc3s2)cc1NC(=O)COc1cccc(C)c1	/	/	/	/	15%	8%	-13%
Cc1cnc(CCNC(=O)Nc2ccc3c(c2)OCCO3)n1C1CC1	-15%	-21%	6.3µM*	-25%	19%	16%	?
COC(=O)c1ccc2nc(C[C@@H]3C[C@@H](C(C)C)[C@H](CNC(=O)C(C)C)C=C3C)[nH]c2c1	0%[70.6 µM]	?	i	?	/	/	/
O=C1NC2(CN(Cc3ccccc3)C2)Oc2ccccc21	7%[70.6 µM]	-28%[138 µM]	i	?	/	/	/
CC(C)c1ccc(C2=CC(c3ccc(C(C)C)cc3)n3nnnc3N2)cc1 (stereo not given)	/	/	/	/	11%	10%	0%
COc1ccc(CNC(=O)Nc2cccc(-c3ccc(N4CCCCC4)nn3)c2)cc1	8.9µM*	?	0.25µM*	?	2µM*	?	0.5µM*
CC1CCc2nc3ncn(Cc4ccc(Cl)cc4)c(=O)c3cc2C1 (stereo not given)	/	/	/	/	16%	13%	-8%
Cn1ccnc1CN1CCNc2cc(Nc3ccccc3)ncc2C1	-14%[70.6 µM]	?	4.5µM*	?	26%[49.3 µM]	17%[49.3 µM]	?
SMILES	NPR1 antag	NIH3T3 tox	FLuc inh-1	HEK293 tox	FLuc SDR no ATP	FLuc SDR ATP	FLuc inh-2
Cc1cn2nc(C(=O)N3CCN(C(=O)c4ccc(C)s4)CC3)cc2c(=O)[nH]1	-3%	i	i	1%	/	/	/
COc1cccc(-c2cccc(COc3cnc4c(ccn4CC(=O)O)c3)c2)c1	/	/	/	/	7%[49.3 µM]	5%[49.3 µM]	?
CN1c2cc(C(=O)Nc3ccc4c(c3)OCCO4)ccc2C(=O)N2CCCC21 (stereo not given)	-12%	?	14µM*	-27%	28%	?	7.9µM*
COc1ccccc1N1CCN(C(=O)Cn2ccn3nc(-c4ccc(F)cc4)c(CO)c3c2=O)CC1	0%	-7%	i	?	/	/	/
COc1ccc(CN2CCNc3cc(Nc4ccccc4)ncc3C2)cn1	-16%[70.6 µM]	56µM*	5µM*	112µM*	22%[49.3 µM]	16%[49.3 µM]	?
Cc1oc2ccn(Cc3ccc(F)cc3)c(=O)c2c1C(=O)O	2%	2%	i	6%	/	/	/
CCCCC(=O)Nc1cc(-c2nc3ccccc3s2)ccc1C	/	/	/	/	18%	10%	-6%
CCc1cccc(NC(=O)C2CCN(C(=O)c3ncn4c3COC(c3ccccc3)C4)CC2)c1 (stereo not given)	?	-3%	3.5µM*	-14%	13%	1.2µM*	1.8µM*
Cc1cc(CNC(=O)C2(C(N)=O)CC2)c2[nH]c(-c3ccccc3)c(C)c2c1	?	?	13µM*	22µM*	26%	?	11µM*
O=C(NCC(F)(F)F)C1CCCN1c1nc2ncccc2o1 (stereo not given)	-1%[70.6 µM]	i	i	i	11%[49.3 µM]	7%[49.3 µM]	6%[49.3 µM]
O=C(NCCCc1ccccc1)C1CCN(C(=O)N2CC3CC(C2)[C@H]2CCCC(=O)N2C3)CC1 (stereo not given in full)	5%	-8%	i	4%	/	/	/
Clc1cccc(-n2ncc3c(N4CCC(Cc5ccccc5)CC4)ncnc32)c1	/	/	/	/	10%	7%	-4%
Cc1ccc(C(=O)N2CCCCCCNC(=O)CC2c2ccccc2)s1 (stereo not given)	5%	?	i	?	/	/	/
